Several values for one entry are separate records, joined by “and”; a condition that tells them apart may be missing. Equal entries are not always repeated. About 6,000 (1.7%) of roughly 350,000 compounds were called active. About 5% were inconclusive and are not listed. No stated cut-off is given here; in the data, active means CPE inhibition above about 20% (passing the limit was not always enough); inconclusive means no clear call, values can overlap the other calls; tested in BHK-21 cells. The sample as a whole holds a higher share of actives than the screen did.

Drawing on PubChem BioAssay AID651640 (Broad Institute, 2012), this text covers CPE inhibition for 45 compounds.

The experiment in a line: protection of cells from dengue 2 killing – plate reader, single concentration, primary screen (AID 651640).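 Further: 0% = median of neutral control wells and 100% = median of positive control wells.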 The conditions noted are these: DENV2-infected cells, cytopathic effect rescue, at 9.99 µM, stronger effect = higher value.
Consider `C[C@H](CO)N1C[C@H](C)[C@H](CN(C)CC2CCCCC2)Oc2ccc(NC(=O)C3CCCCC3)cc2C1=O`, for which the CPE inhibition is 0.912% (inactive). Next, `O=C(Nc1cc(F)ccc1F)N1CCCCN2[C@H](C1)[C@H](c1ccc(-c3cccnc3)cc1)[C@@H]2CO`: -2.73% (inactive); `O=C(C1CCN(S(=O)(=O)c2ccc(Br)s2)CC1)N1CCN(C2CCCCC2)CC1`: 66.2% (active).

Consider `CC(=O)Nc1ccc2c(c1)C(=O)N(C)[C@@H]1CC[C@@H](CC(=O)NCC3CCCCC3)O[C@@H]1CO2`, for which the CPE inhibition was -1.94% (inactive).

For `O=c1cc(-c2ccccc2)[nH]c2cc(F)ccc12`, the CPE inhibition is -7.41% (inactive). Under `COc1ccccc1CNC(=O)C[C@H]1CC[C@@H]2[C@H](COC[C@H](O)CN2Cc2ccccc2)O1` stands -0.546% (inactive); under `Nc1c(C(=O)c2cccs2)sc2nsc(SCCN3CCCCC3)c12`, 29.4% (active); under `CCCNC(=O)N1[C@H](CO)[C@H](c2ccccc2)[C@H]1CNC(=O)C1CCCCC1`, -12% (inactive). Next, `C/C=C/c1ccc([C@@H]2[C@H](CO)N(CC3CCCC3)C23CN(C(=O)CC)C3)cc1`: 2.47% (inactive). Under `Cc1ccc(S(=O)(=O)N[C@H]2CC[C@@H](CC(=O)NCc3ccc(Cl)c(Cl)c3)O[C@H]2CO)cc1` stands -6.75% (inactive); under `CCOC(=O)[C@]12CCCC=C1N(Cc1ccc3c(c1)OCO3)C(=O)[C@H](CC(=O)NCc1cccs1)C2`, 66.5% (active).

For `CC(C)c1nc(CNC(=O)CC2C(=O)NCCN2Cc2cccc(F)c2F)cs1` (stereo not given), the CPE inhibition was -4.34% (inactive). On to `CCOc1ccc(C(=O)Nc2ccc(S(=O)(=O)Nc3cc(C)on3)cc2)cc1`, for which the CPE inhibition was 1.57% (inactive). Under `C=CCn1cc(-c2cccc(C(F)(F)F)c2)cc(C#N)c1=O` stands -0.13% (inactive); under `CC(C)CC(COCc1ccc(Cl)cc1)N1CCN(C(=O)c2ccc(C(F)(F)F)cc2)CCC1=O` (stereo not given), 49.9% (active); under `CCOC(=O)C1CCN(Cc2c(C(=O)N3CCOCC3)nc3c(C)cccn23)CC1`, 115% (active). With `C[C@H]1CN([C@@H](C)CO)C(=O)c2cccc(NC(=O)Nc3ccc(F)cc3)c2O[C@@H]1CN(C)C(=O)Nc1ccc2c(c1)OCO2`, the CPE inhibition was -3.44% (inactive). Under `CC(=O)Nc1cccc(-c2ccnc3c2CC(C)(C(=O)NCc2ccco2)O3)c1` (stereo not given) stands 32.1% (active); under `Cc1cc(NS(=O)(=O)c2ccc(NC(=S)NC(=O)c3ccc(F)cc3Cl)cc2)no1`, 78.9% (active); under `C[C@H]1CN([C@@H](C)CO)C(=O)c2ccccc2-c2ccccc2CO[C@H]1CN(C)S(=O)(=O)c1ccccc1C#N`, -1.68% (inactive). With `C[C@H](CO)N1C[C@H](C)[C@@H](CN(C)Cc2ccc(C(F)(F)F)cc2)OCCCC[C@H](C)Oc2ccc(NC(=O)C3CCCCC3)cc2C1=O`, the CPE inhibition was -1.83% (inactive). Next, `C[C@H]([C@@H](O)[C@@H](O)[C@@H](C)C(C)(C)C)[C@H]1CC[C@H]2C3CC[C@H]4C[C@H](OS(=O)(=O)O)[C@@H](OS(=O)(=O)O)C[C@]4(C)[C@H]3CC[C@]12C` (stereo not given in full): -2.49% (inactive); `CCNC(=O)C[C@H]1CC[C@@H]2[C@H](COC[C@H](O)CN2C(=O)Nc2c(C)noc2C)O1`: -1.85% (inactive). Under `C[C@H](CO)N1C[C@H](C)[C@H](CN(C)C)Oc2ncc(/C=C/c3ccccc3)cc2C1=O` stands -2.89% (inactive) and -2.09% (inactive). Under `COc1cccc(C(=O)NCCSc2ccc(Br)cc2)c1` stands 14.3% (inactive).

As for `O=C1O[C@@H](c2ccccc2)[C@@H](c2ccccc2)N2[C@@H](c3ccccc3OCCO)[C@]3(C(=O)Nc4ccc(C#CC5(O)CCCCCC5)cc43)[C@@H](C(=O)N3CCCCCCC3)[C@H]12`, the CPE inhibition was -1.79% (inactive).

As to `CCN1C(=O)N[C@@H](CCc2ccccc2)C(C(=O)OC)=C1C`, the CPE inhibition was -5.47% (inactive). Under `O=C(c1ccncc1)N1CC[C@@H]2[C@H]1c1cc(Br)ccc1N[C@@H]2CO` stands -10.3% (inactive); under `Cc1ccc(S(=O)(=O)N(C)C[C@@H]2OCCCC[C@@H](C)Oc3ccc(NS(=O)(=O)c4ccccc4)cc3C(=O)N([C@H](C)CO)C[C@@H]2C)cc1`, 0.648% (inactive); under `CO[C@@H]1CN(C)C(=O)c2cc(NC(=O)NC3CCCCC3)ccc2OC[C@H](C)N(CC2CC2)C[C@H]1C`, 5.48% (inactive). Under `COc1ccccc1-c1sc2ccccc2c1-c1ccc(Br)nc1` stands 24.6% (active); under `COc1ccccc1Cc1c(-c2ccc(F)cc2)nc2ccc(C)cn12`, -9.92% (inactive); under `CC(=O)N(C)C[C@H]1Oc2ncc(C#CC3(O)CCCC3)cc2C(=O)N([C@@H](C)CO)C[C@@H]1C`, -10.8% (inactive). Next, `COc1ccc2c3c([nH]c2c1)[C@H](CO)N(C(=O)NC1CCCC1)CC31CN(C(=O)Nc2cccc(F)c2)C1`: 9.59% (inactive); `CCCCN1C(=O)C(=O)N(CC(=O)Nc2cccc(C(C)=O)c2)C1=O`: -4.58% (inactive).

In the case of `CC(=O)NC(Cc1c[nH]c2ccccc12)C(=O)NCCc1ccccc1` (stereo not given), the CPE inhibition is -3% (inactive). Under `CC(C)C[C@@H](COCc1ccc(Cl)cc1)N1CCN(C(=O)c2ccc(Cl)cc2Cl)CCC1=O` stands -4.03% (inactive); under `Cc1noc(C)c1S(=O)(=O)N(C)C[C@@H]1OCc2ccccc2-c2ccccc2C(=O)N([C@@H](C)CO)C[C@H]1C`, 4.05% (inactive). Next, `Cc1cc(F)ccc1S(=O)(=O)Nc1ncnc2scc(-c3ccc(F)cc3)c12`: 46.8% (active); `COC(=O)C[C@@H]1C[C@H]2c3cc(NC(=O)NC4CCCC4)ccc3O[C@H]2[C@H](CO)O1`: 0.692% (inactive); `COc1ccc2c3c(n(C)c2c1)[C@@H](CO)N(C(=O)c1cccnc1)CC31CCN(C(=O)c2cccnc2)CC1`: -1.97% (inactive). Under `O=C(NC[C@@H]1[C@H](c2ccccc2)[C@H](CO)N1CC1CCCC1)c1cccnc1` stands 54.5% (active); under `CCCC/C=C/c1cccc2nncn12`, 28.7% (active).

On to `CC(=O)N1C[C@@H]2[C@H](c3ccccc31)[C@H](CO)N2C(=O)Nc1ccc(F)cc1`, for which the CPE inhibition was -5.97% (inactive). Next, `COc1ccc(/C=C/C(=O)c2c(O)cc(OC)cc2OC)cc1`: -8.14% (inactive).
